# An excerpt weighted towards active compounds, which were near 3% of everything screened.
# LmPK inhibitor: LmPK (Leishmania mexicana) enzyme inhibition; purified LmPK, Kinase-Glo ATP luminescence, 1 h; 290,000 compounds, 0.37% hits; Potency, µM (titrated, usually from 57.5 µM), for the others: at the highest dose activity change, negative = inhibition, hits mostly inhibitors; Q27686
# Target sequence (Q27686 whole entry, looked up): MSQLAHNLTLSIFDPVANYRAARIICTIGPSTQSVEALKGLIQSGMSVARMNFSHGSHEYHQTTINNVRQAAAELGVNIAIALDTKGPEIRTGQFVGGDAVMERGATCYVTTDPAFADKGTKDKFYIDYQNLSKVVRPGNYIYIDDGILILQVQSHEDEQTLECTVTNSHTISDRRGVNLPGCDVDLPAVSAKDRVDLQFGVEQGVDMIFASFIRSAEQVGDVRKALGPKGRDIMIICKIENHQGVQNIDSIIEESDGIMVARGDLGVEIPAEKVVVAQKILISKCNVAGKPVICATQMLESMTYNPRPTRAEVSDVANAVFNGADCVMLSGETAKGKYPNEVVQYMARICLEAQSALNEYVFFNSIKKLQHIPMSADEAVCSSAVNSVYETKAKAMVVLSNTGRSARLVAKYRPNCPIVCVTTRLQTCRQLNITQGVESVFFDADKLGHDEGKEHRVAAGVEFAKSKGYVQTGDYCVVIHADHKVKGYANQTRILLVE
#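 Purified LmPK (0.1 nM) converted ADP (0.1 mM) to ATP with PEP (0.5 mM) in imidazole buffer pH 7.2 with KCl and MgCl2, 1 h at room temperature. ATP was read by Kinase-Glo luminescence; data normalized to uninhibited and no-enzyme controls.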
# Tb PYK inh: T. brucei pyruvate kinase inhibition. 410,000 compounds, 0.12% hits. Potency, µM (series often up to 76.8 µM), for the others: at the highest dose activity, negative = inhibition, usual class: inhibitors. AID 624173. TbPYK enzyme, Kinase-Glo Plus ATP luminescence, 45 min. Q57TT1; note: nearly all actives have a fitted effect of over 50% in size
#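 Assay buffer: 50 mM TEA pH 7.2, 100 mM KCl, 10 mM MgCl2, 0.05% BSA, 0.01% Tween-20. Pyruvate kinase from T. brucei plus substrate met compound, then ADP (130 uM final). Luminescence was read post 45 min RT.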
# Sm TGR block: inhibitors of Schistosoma mansoni thioredoxin glutathione reductase; Q962Y6; purified TGR, DTNB reduction, TNB absorbance 405 nm; Potency, µM (doses to about 114 µM), without a hit: at the top dose activity change, negative = inhibition, usual class: inhibitors; 360,000 compounds, 3% hits; AID 485364; note: nearly all actives have a fitted effect of over 60% in size
#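 Kinetic colorimetric format: TGR-catalysed, NADPH-driven DTNB reduction monitored via TNB absorbance. Enzyme dispensed at 20 nM; compound exposure 15 min at room temperature before reaction start.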
# RE007 growth inh: less growth of the S. pombe RE007 Vpr strain; Potency, µM (doses to about 92.2 µM), inactives show at the top dose activity change, negative = less growth, actives largely listed as inhibitors; S. pombe RE007 Vpr strain, BacTiter-Glo ATP luminescence, 24 h; 360,000 compounds, 0.21% hits; AID 651644; active = well fitted falling curve with a large enough effect; inconclusive = small, poorly fitted or top-dose-only effect; inactive = no such curve, though single readings can be large or run the other way; note: nearly all actives have a fitted effect of over 50% in size
#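 Fission yeast RE007 carrying one integrated HIV-1 vpr copy, seeded at OD 0.01 in PMG+AL medium with 23 nL pinned compound. Grown 24 h at 30 degrees; viability read by BacTiter-Glo luminescence after 5 min.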
# Numbers without * were called inactive; ? = inconclusive; · = no result given; [ ] = remark or other dose. Unless noted, calls come from the whole dose curve; as a rule, active = well fitted curve in the direction sought with a large enough effect; inconclusive = small, poorly fitted or top-dose-only effect, or another doubt; inactive = no such curve, though single readings can be large; an effect the other way counts as inactive or inconclusive. % is set by controls: 0 for no effect and ±100 for the full control effect; potency is the fitted concentration of half-maximal effect.
SMILES,LmPK inhibitor,Tb PYK inh,Sm TGR block,RE007 growth inh
O=C(O)c1cc(N2N=C(C(F)(F)F)/C(=C/C=C/c3ccco3)C2=O)ccc1Cl,-25%,?,10µM*,-8%
O=C(NCc1cccc(F)c1)c1cccc(NC(=O)c2nsc3ccccc23)c1,·,3%,7%,·
O=C(NC(=S)Nc1ccccc1Cl)c1ccco1,0%,-7%,13µM*,-16%
Cc1ccc(C(=S)NCS(=O)(=O)c2ccc(C)cc2)cc1,9%,4%,2.8µM*,4%
CSc1ncc(/C=C2/C(=O)NC(=O)N(c3ccc(C)cc3)C2=O)cn1,2%,-27%,2.5µM*,2%
CCCc1nnc2n1N=C(c1ccc(C)cc1)CS2,-7%,-4%,45µM*,2%
Cc1ccc(C(=O)Nc2nnc(CC(=O)N/N=C/c3ccncc3)s2)cc1,10%,-5%,-13%,8%
Cc1nc(Nc2nc3ccccc3o2)nc(C)c1C,18µM*,?,-2%,-20%
COc1ccc(-c2noc(CN(C(=O)C(C)Oc3ccc(C)cc3)C(C)C)n2)cc1 (stereo not given),·,0%,-3%,·
Cc1ccc(S(=O)(=O)c2nc(S(=O)(=O)c3ccc(C)cc3)c(NCc3ccco3)s2)cc1,0%,-8%,-34%,-8%
CCOc1ccc(/C=C/C2=CC(C)(C)NC(=S)N2)cc1,-2%,1%,8.9µM*,-17%
O=C1NN(c2ccccc2)C(=O)/C1=C\c1cccc(OC(=O)c2cccs2)c1,-6%,?,35µM*,-3%
O=C(Cn1nc(Cl)nc1Cl)c1cc2ccccc2oc1=O,2%,-4%,14µM*,-27%
Nc1c(N(CCO)C(=O)/C=C/c2ccco2)c(=O)[nH]c(=O)n1Cc1ccccc1,0%,-5%,50µM*,0%
COC(=O)N1C(=O)[C@](c2ccccc2)(C2CCCCC2)N1C(=O)OC,0%,-7%,5µM*,-8%
Cc1nn(C)c(C)c1/C=C(\C#N)S(=O)(=O)c1ccc(F)cc1,·,6%,·,15%
O=C(COC(=O)c1cncc(Br)c1)NCc1ccco1,6%,6%,25µM*,-19%
O=C(/C=C/c1c(F)cccc1Cl)c1ccc(O)cc1,-11%,-9%,40µM*,-25%
CCCN1Cc2cccc(C(=O)Nc3cc(Cl)ccc3C)c2C1=O,·,-1%,7%,·
C#CCCOC(=O)N1C2=NC(C(=O)OC)=C(C(=O)OC)[C@@H]3N(CC#CC)c4ccccc4[C@]23C[C@H]1C(=O)OC,-2%[11.5 µM],·,·,·
O=S(=O)(c1ccc(=S)[nH]c1)N1CCCCCC1,·,-2%,1%,10%
C#Cc1ccc([C@H]2C=C(C(=O)N3CCOCC3)O[C@@H](OCc3ccc(CO)cc3)C2)cc1,6%,-8%,?,7%
Cc1ccccc1NC(=O)CCl,-4%,-1%,22µM*,7%
CO/N=C(/C(=O)N[C@@H]1C(=O)N2C(C(=O)OC(C)OC(C)=O)=C(COC(N)=O)CS[C@H]12)c1ccco1 (stereo not given in full),·,0%,·,·
COCCn1c(=S)[nH]c2cc(C(=O)N3CCN(c4ccc(F)cc4)CC3)ccc2c1=O,8%,-14%,-2%,-1%
SMILES,LmPK inhibitor,Tb PYK inh,Sm TGR block,RE007 growth inh
O=C(/C=C/c1ccc(O)c(O)c1)OCCc1ccccc1,·,-21%,·,0%[18.4 µM]
COc1ccc(OC)c(CN2CCC(N3CCC(C(=O)NC4CC4)CC3)CC2)c1,2%,0%,0%,-10%
CC(=O)c1nn(-c2ccc(OC(F)(F)F)cc2)nc1Nc1ccc(C)cc1,·,0%,2%,·
CCOc1ccc(N=Nc2ccc(O)c3ncccc23)cc1,-6%,-6%,1%,-8%
Cc1ccc(/C=C/C(=O)N2CCCC(C(N)=O)C2)o1 (stereo not given),3%,3%,32µM*,7%
N#Cc1ccc(CSc2nnc(Cc3cccs3)n2Cc2ccco2)cc1,-3%,?,11µM*,-23%
COCCN(CC1CCCN(C2Cc3ccccc3C2)C1)C(=O)CCSC (stereo not given),-8%,-1%,?,-11%
COc1ccc(Br)cc1CNC(=O)c1cnc2sc(N3CCCC3)nn2c1=O,·,7%,0%,·

# Compound activity from PubChem BioAssay.
